Assay outcomes deposited in PubChem by National Center for Advancing Translational Sciences (NCATS).
Rows were chosen to be rich in hits. Some 1.3% of all compounds tested hit in one or more screens of this group.
EPAC2 antagonist – blocks human EPAC2 exchange factor; EPAC2 GEF exchange of Rap1B-BODIPY-GDP, fluorescence; Q8WZA2; 360,000 compounds, 0.18% hits; Potency, µM (doses to about 114 µM), inactives show at the highest dose activity, negative = inhibition, most hits filed as inhibitors; also: % is scaled to controls: 0 for no effect and ±100 for the full control effect; nearly all actives have a fitted effect of over 45% in size
Target sequence (Q8WZA2 whole entry, looked up): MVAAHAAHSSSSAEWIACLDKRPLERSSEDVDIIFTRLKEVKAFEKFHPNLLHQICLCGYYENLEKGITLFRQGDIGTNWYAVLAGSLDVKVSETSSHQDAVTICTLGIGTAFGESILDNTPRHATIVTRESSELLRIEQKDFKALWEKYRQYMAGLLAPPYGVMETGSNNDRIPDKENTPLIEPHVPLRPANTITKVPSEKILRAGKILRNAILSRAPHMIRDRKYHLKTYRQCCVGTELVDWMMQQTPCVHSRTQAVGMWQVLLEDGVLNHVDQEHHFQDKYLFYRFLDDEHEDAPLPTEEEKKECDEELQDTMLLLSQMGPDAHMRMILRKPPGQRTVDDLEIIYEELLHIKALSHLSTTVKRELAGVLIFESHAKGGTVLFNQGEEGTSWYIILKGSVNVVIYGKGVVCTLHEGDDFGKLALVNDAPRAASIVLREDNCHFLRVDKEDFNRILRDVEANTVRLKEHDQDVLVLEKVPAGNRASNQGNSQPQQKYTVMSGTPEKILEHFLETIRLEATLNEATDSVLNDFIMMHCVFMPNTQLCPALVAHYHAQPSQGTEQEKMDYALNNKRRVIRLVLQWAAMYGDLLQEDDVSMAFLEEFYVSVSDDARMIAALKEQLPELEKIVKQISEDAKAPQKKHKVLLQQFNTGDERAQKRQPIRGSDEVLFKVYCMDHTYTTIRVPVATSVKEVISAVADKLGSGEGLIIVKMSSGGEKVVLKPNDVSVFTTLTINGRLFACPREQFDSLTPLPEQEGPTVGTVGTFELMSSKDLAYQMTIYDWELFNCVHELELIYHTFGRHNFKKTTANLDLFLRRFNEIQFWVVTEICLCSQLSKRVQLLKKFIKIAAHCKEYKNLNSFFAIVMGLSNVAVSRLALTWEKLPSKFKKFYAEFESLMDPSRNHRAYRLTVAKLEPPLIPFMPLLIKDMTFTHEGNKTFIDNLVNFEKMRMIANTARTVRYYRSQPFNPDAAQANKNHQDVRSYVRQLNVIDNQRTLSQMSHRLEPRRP
EPAC1 ag – activates human EPAC1 exchange factor; EPAC1 agonist qHTS, biochemical assay; response scale: 100% = response to 6.5 mM cAMP; Potency, µM (doses to about 154 µM), without a hit: top-dose activation, most hits filed as activators; 360,000 compounds, 0.073% hits; also: nearly all actives have a fitted effect of over 60% in size
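Read-out is the fluorescence drop as BODIPY-GDP leaves Rap1B (480 nm excitation, 540 nm emission), recorded every 5 minutes over 30 minutes. Reactions held 100 nM EPAC1, 250 nM Rap1B–BODIPY-GDP and 50 uM GDP, with 6.5 mM cAMP setting full activation.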
BRCA1 expr up – activators of BRCA1 expression | MCF7-BRCA1-FFLuc reporter, luminescence, 48 h; response scale: scaled: vehicle 0%, 10 µM genistein 100% | Potency, µM (titrated, usually from 46.1 µM), inactives show at the highest dose activation, actives largely listed as activators | 380,000 compounds, 1.1% hits | AID 624202; also: nearly all actives have a fitted effect of over 80% in size
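MCF7-BRCA1-FFLuc, 2000 cells/well; 2 h attach, 37 °C/5% CO2; compound 48 h; luciferase substrate 15 min; luminescence end-point. Norm. to genistein 10 microM max activation and DMSO; concentration-response curves fitted.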
EPAC1 antag – blocks human EPAC1 exchange factor. O95398. EPAC1 GEF assay, Rap1b-BODIPY-GDP exchange fluorescence. Potency, µM (top dose mostly 115 µM), for the others: top-dose activity change, negative = inhibition, usual class: inhibitors. 360,000 compounds, 0.14% hits;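 also: plate controls were vehicle for no effect and positive control for full effect; nearly all actives have a fitted effect of over 50% in size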
EPAC2 ag – EPAC2 (human) agonism; Q8WZA2; EPAC2 activation, biochemical qHTS; response scale: 100% = 6.5 mM cAMP response; Potency, µM (titrated, usually from 154 µM), inactives show at the top dose activation, usual class: activators; 360,000 compounds, 0.079% hits; AID 720711; also: nearly all actives have a fitted effect of over 50% in size
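Compounds were titrated in qHTS against a Rap1B-BODIPY-GDP (250 nM) complex with EPAC2 (100 nM) and GDP (50 uM). BODIPY-GDP release tracked at 480/540 nm over 30 min at room temperature, normalized to 6.5 mM cAMP.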
RGS4 inhibitor – human RGS4 inhibition | P49798 | Transcreener GDP fluorescence polarization, RGS4-accelerated GTP hydrolysis | Potency, µM (titrated, usually from 114 µM), for inactives: top-dose activity change, negative = inhibition, usual class: inhibitors | 390,000 compounds, 0.039% hits; also: % is scaled to controls: 0 for no effect and ±100 for the full control effect; nearly all actives have a fitted effect of over 75% in size
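MLSMR compounds (23 nl, pin-transferred) preincubated 10 min at room temperature with a 500nM (2x) first reagent, then RGS4 at 900nM (2x) plus Transcreener GDP mix added; fluorescence polarization (620/688 nm) read before and after 90 min at 30 °C.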
* hit, by the source's call; ? = inconclusive; . = no result given; [ ] = dose if it differs, or a comment. Calls follow the shape of the dose curve; as a rule, active = well fitted curve in the direction sought with a large enough effect; inconclusive = small, poorly fitted or top-dose-only effect, or another doubt; inactive = no such curve, though single readings can be large; an effect the other way counts as inactive or inconclusive. Potency is read from the fitted curve at half-maximal effect.

SMILES	EPAC2 antagonist	EPAC1 ag	BRCA1 expr up	EPAC1 antag	EPAC2 ag	RGS4 inhibitor
Cc1ccc(F)c(S(=O)(=O)NC(=O)C2(C)CCN2C(=O)C2(c3ccc(Cl)cc3)CCC2)c1 (configuration not stated)	45µM*	-3%	-3%	-8%	-1%	.
CCN=c1scc(C)n1/N=C/c1cc(Br)c(O)c(Br)c1	-14%	-5%	-5%	?	-2%	-39%
O=C(COc1ccc2c(c1)OCO2)Nc1ccccc1C(F)(F)F	-14%	-3%	10µM*	4%	3%	-1%
Cc1cccc(/C(N)=N/OC(=O)C23CC4CC(CC(C4)C2)C3)c1	-3%	0%	10µM*	-15%	0%	37%
O=C(Nc1ccc(Br)cc1)c1ccc(CSC2=NCCS2)cc1	-11%	10%	61%	7%	-2%	-8%
CCOC(=O)c1cc(C(=O)Nc2ccc(C)c(F)c2)nn1C	3%	1%	10µM*	0%	-5%	-3%
S=C(c1ccc(-c2cccc(Cl)c2)o1)N1CCCCC1	?	17%	?	?	0%	-8%
CN(Cc1ccccc1)c1ncnc2c1cnn2-c1ccccc1	-5%	16%	?	-1%	24%	-3%
Cc1ccc(-c2cc(C(=O)Nc3ccc(S(=O)(=O)Nc4nc(C)cc(C)n4)cc3)c3ccccc3n2)cc1	-1%	-2%	18%	-1%	10%	-16%
COc1cc(C2C=C(c3cccs3)Nc3ncnn32)cc(OC)c1OC (configuration not stated)	120%	100µM*	-65%	82%	24%	-35%
Cc1ccc2c(Cl)c(C(=O)NCCc3ccccc3)sc2c1	8%	8%	3.2µM*	-2%	13%	-7%
COc1cc(/C=C2\SC(=Nc3ccccc3)N(CCc3c[nH]c4ccccc34)C2=O)ccc1OC(C)C(=O)O (configuration not stated)	?	100µM*	-18%	?	-10%	?
C/C(=N\OCC(=O)Nc1ccccc1C(=O)O)c1cccs1	5%	6%	11µM*	11%	9%	29%
CC1=Nc2ccccc2/C1=C/c1c(N)n2c(S(=O)(=O)C(C)C)nsc2nc1=O	-25%	-3%	-5%	-27%	-6%	-5%
CC(C)n1c(NCc2nc3ccccc3n2C)nc2ccccc21	-2%	4%	0%	1%	3%	2%
CCOc1ccc(NC(=O)CN(C)C(=O)c2cc(-c3cccs3)nn2-c2ccccc2)cc1OCC	36%	-11%	-29%	27%	-8%	-10%
CN(C)c1ccc(C(=O)c2ccc(O)cc2O)cc1	-5%	4%	?	2%	-8%	4%[11.4 µM]
CCCCOC(=O)Nc1ccc(N2CCOCC2)cc1	12%	-29%	4.5µM*	-2%	-5%	-36%
CC12CC(NC(=O)N1c1cccc(C(=O)N3CCN(c4ccccc4)CC3)c1)c1ccccc1O2 (configuration not stated)	0%	0%	-11%	19%	-7%	4%
Cc1[nH]n(C(N)=S)c(=O)c1N=Nc1ccc(Br)cc1	-6%	0%	4.5µM*	23%	6%	5%
Cc1ccc(-n2nnc(-c3cccnc3Cl)n2)cc1	-11%	5%	3.5µM*	-1%	8%	-4%
O=C(O)/C=C/C(=O)Nc1ccccc1-c1ccccc1NC(=O)/C=C/C(=O)O	-3%	7%	-3%	-26%	4%	-48%
Nc1ccc(C#Cc2ccc3oc4ccccc4c(=O)c3c2)cc1	0%	16%	?	2%	11%	12%
